The record followed here is ChEMBL document CHEMBL1201862, “PubChem BioAssay data set” (2004).

Screen size: about 400,000 compounds; about 2,100 (0.53%) were called active. About 14% were inconclusive and are not listed. No rule for the calls is given here. This excerpt belongs to a sample that is enriched for actives.

The target in this assay is Ataxin-2 (Homo sapiens) (UniProt Q99700). As to the kind of experiment: qHTS for Inhibitors of ATXN expression. The class given is functional. (In general: qHTS replaces the single test concentration by a dilution series.)
Chain of Ataxin-2 (Homo sapiens) (Q99700 whole entry): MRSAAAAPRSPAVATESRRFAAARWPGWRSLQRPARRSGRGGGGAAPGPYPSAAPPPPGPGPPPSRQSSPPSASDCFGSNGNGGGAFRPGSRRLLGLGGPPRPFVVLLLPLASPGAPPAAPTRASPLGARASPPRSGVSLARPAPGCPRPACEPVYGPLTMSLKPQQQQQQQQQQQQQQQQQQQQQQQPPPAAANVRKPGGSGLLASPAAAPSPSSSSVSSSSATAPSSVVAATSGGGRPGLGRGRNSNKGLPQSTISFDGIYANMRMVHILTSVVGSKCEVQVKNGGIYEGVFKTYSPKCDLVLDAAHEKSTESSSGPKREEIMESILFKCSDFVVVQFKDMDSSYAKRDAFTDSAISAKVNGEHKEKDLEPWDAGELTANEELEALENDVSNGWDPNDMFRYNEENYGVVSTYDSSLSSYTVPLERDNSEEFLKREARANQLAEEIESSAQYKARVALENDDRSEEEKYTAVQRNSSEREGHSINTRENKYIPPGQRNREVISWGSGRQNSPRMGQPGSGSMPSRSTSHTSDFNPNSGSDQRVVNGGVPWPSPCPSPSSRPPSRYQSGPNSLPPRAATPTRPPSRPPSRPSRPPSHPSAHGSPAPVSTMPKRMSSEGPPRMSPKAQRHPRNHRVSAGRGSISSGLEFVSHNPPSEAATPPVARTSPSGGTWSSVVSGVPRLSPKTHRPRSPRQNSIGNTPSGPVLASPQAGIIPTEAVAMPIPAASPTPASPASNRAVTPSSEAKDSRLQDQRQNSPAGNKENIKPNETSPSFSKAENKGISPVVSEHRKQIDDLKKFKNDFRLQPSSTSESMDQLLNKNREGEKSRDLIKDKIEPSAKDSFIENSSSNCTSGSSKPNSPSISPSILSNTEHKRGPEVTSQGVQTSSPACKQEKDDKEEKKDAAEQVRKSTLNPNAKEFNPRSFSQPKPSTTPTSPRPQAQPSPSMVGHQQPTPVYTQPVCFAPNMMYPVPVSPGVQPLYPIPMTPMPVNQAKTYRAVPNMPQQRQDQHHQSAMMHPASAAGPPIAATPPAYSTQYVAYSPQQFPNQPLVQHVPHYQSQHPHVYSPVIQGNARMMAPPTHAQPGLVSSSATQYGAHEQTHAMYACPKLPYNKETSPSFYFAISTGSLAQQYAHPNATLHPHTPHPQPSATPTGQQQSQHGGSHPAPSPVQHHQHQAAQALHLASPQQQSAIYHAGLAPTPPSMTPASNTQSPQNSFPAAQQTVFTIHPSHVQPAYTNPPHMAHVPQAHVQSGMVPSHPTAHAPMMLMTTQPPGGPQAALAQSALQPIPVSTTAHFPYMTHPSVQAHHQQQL
For `COCCCn1c(=N)c(C(=O)NC2CCCCC2)cc2c(=O)n3cc(C)ccc3nc21`, the Potency result is “inactive”.
As for `CC(Sc1nc(-c2ccc(F)cc2)cs1)C(=O)N1c2ccccc2CC1C` (stereo unspecified), the Potency result is “inactive”.
With `Nc1nnnn1/N=C/c1ccccc1O`, the Potency entry was “inactive”.
Consider `CCCc1nn(C)c(C(=O)Nc2ccc(Cl)cc2)c1Cl`, for which the Potency entry was “inactive”.
With `Cc1cc2nc(-c3cccnc3O)[nH]c2cc1C`, the Potency entry was “inactive”.
As to `Cc1ccc(-n2c(Cl)c(Cl)nc(Cl)c2=O)cc1`, the Potency is 4.74 µM (active).
Under `CC(=O)Oc1ccc2c(c1)Oc1cc(OC(C)=O)ccc1C21OC(=O)c2ccccc21` stands “inactive”; under `CCOC(CN=c1nc(N(C)C)ss1)OCC`, 29.9 µM (active).
With `CCOC(=O)c1c(CC(C)C)csc1/N=C/C1C(=O)CCCC1=O` the entry was “inactive”; with `COc1cc(C(=O)OCC(=O)Nc2ccc(S(=O)(=O)NC3=NCCCCC3)cc2)cc(OC)c1OC`, “inactive”; with `O=C1CS/C(=N/N=C/c2ccccc2)N1Cc1ccco1`, “inactive”.
Under `CCN(CC)C(=O)c1cccc(NC(=O)c2cc(C3CC3)nc3c2cnn3C(C)C)c1` stands “inactive”.
Turning to `CC(=O)Nc1ccc(C2=NN(c3ccccc3)C(c3cccs3)C2)cc1` (stereo unspecified), the Potency result was “inactive”.
Under `CCc1nnc(NS(=O)(=O)c2ccc(N/C=C/C(=O)c3ccc(C)cc3)cc2)s1` stands “inactive”; under `CCc1nonc1NC(=O)COc1cc(C)c(Cl)c(C)c1`, “inactive”; under `C#CCOc1c(Cl)cc(C2C3=C(CCCC3=O)N(CC(=O)O)C3=C2C(=O)CCC3)cc1OC`, “inactive”.
For `O=S(=O)(O)c1cc(O)c(N=Nc2ccc(O)cc2O)c2ccccc12`, the Potency is 22.4 µM (active).
As to `C=CCn1c(N)c(C(=O)OCCC)c2nc3ccccc3nc21`, the Potency result was “inactive”.
Consider `CC(=O)Nc1ccc(CN2CCN(C3CCCCC3)C(CCO)C2)cc1` (stereo unspecified), for which the Potency result is “inactive”.
As to `COc1cccc(CNC(=O)Cc2csc(Nc3nc(S)nc4ccccc34)n2)c1`, the Potency result was “inactive”.
Consider `Cc1nn(C)c(Sc2ccccn2)c1[N+](=O)[O-]`, for which the Potency result is “inactive”.
With `CCCNC1=C(N(C(C)=O)c2cccc(F)c2)C(=O)c2ccccc2C1=O` the figure was 31.6 µM (active); with `COC(=O)[C@H](Cc1ccccc1)NC(=O)NCc1ccccc1`, “inactive”.
With `O=C(Oc1cc2oc(=O)cc(-c3ccccc3)c2cc1Cl)C1CCCCC1` the entry was “inactive”; with `CN1CCCC(OC(=O)c2cc(Cl)cc(Cl)c2)C1` (stereo unspecified), “inactive”; with `CCN(CC)c1ccc(S(=O)(=O)N(CC)CC)cc1NC(=O)c1cccnc1`, “inactive”.
For `COc1cc(-c2cnc3c(NC(C)=O)cc(-c4ccc(N5CCN(C)CC5)cc4)cn23)cc(OC)c1OC`, the Potency was 39.8 µM (active).
Regarding `Cc1ccc(Cl)cc1N1CCN(C(=O)c2cnn(-c3ccc(Cl)cc3)c2C2CCNCC2)CC1`, the Potency was 39.8 µM (active).
With `CC(C)CC(N)c1csc(NC(=O)Nc2ccccc2Cc2ccccc2)n1` (stereo unspecified), the Potency was 22.4 µM (active).
Consider `C/C(=N\NC(=O)c1c[nH]c2ccccc12)c1ccccn1`, for which the Potency result is “inactive”.
Turning to `CC(C)(C)C(CN1CCCC1)OC(=O)c1ccccc1` (stereo unspecified), the Potency result is “inactive”.
For `O=C1c2cccc3c(N4CCCCC4)ccc(c23)C(=O)N1c1cccc(O)c1`, the Potency entry was “inactive”.
Consider `COc1ccc(-c2cc(C(F)(F)F)n3ncc(C(=O)NCC4CCCO4)c3n2)cc1` (stereo unspecified), for which the Potency result is “inactive”.
Consider `CC(C)(C)C(=O)/C(=C/c1ccncc1)n1cncn1`, for which the Potency was 20 µM (active).
For the compound `Cc1nn(-c2ccccc2)nc1C(=O)NNC(=O)c1cccc2ccccc12`, the Potency entry was “inactive”.
Regarding `CCOc1cccc2sc(N(CCCN(C)C)C(=O)c3ccc(S(=O)(=O)N(C)Cc4ccccc4)cc3)nc12`, the Potency was 39.8 µM (active).
For `O=C(O)c1ccc(C=C(c2nc3ccccc3s2)c2nc3ccccc3s2)cc1`, the Potency result is “inactive”.
Regarding `O=C1c2cccc3cccc(c23)N1Cc1ccc(F)cc1`, the Potency entry was “inactive”.
On to `Cc1ccc(C(=O)NNC(=O)c2cc3ccccc3cc2O)cc1`, for which the Potency entry is “inactive”.
Under `CC(=O)c1ccc(NC(=O)CCCN2C(=O)/C(=C/C(C)=C/c3ccccc3)SC2=S)cc1` stands 25.1 µM (active); under `Oc1ccc(NCc2cccs2)cc1`, “inactive”.
Under `COCOc1ccc(/C=C2/Oc3cc(OCOC)cc(OCOC)c3C2=O)c(OCOC)c1` stands “inactive”; under `O=C(Nc1ncccn1)c1cccc(Cl)c1`, “inactive”.
Regarding `COc1ccc(-c2c(NC(=O)c3ccco3)n(-c3ccc(C)cc3)nc(C)c2=O)cc1`, the Potency entry was “inactive”.
For the compound `Cc1ccc(NC(=O)C2OCCc3ccccc32)cc1C` (stereo unspecified), the Potency result is “inactive”.
`C[C@H](O)[C@@H]1CN2CCc3c([nH]c4ccccc34)[C@@H]2C[C@@H]1N(C)C(=O)OCc1ccccc1`: the Potency entry is “inactive”.
Take `N#Cc1c(N)n(CCOC(=O)c2ccc(Cl)cc2)c2nc3ccccc3nc12`: the Potency result was “inactive”.
As to `CC(=O)Nc1ccc(NC(=O)C(C)OC(=O)/C=C/c2cccs2)cc1` (stereo unspecified), the Potency entry was “inactive”.
As for `COc1ccc(NC(=O)CSc2n[nH]c(C(C)C)n2)c([N+](=O)[O-])c1`, the Potency result is “inactive”.
Regarding `COC1(OC)C(/C=C/c2ccc(Cl)cc2)C(C#N)(C#N)C1(OC)OC` (stereo unspecified), the Potency was 31.6 µM (active).
With `CCOC(=O)/C(=C\C=C1/Sc2cc(OCC)c(OCC)cc2N1CC)C(C)=O` the entry was “inactive”.
Take `COc1ccc(OC)c(Nc2cc(C(=O)NCc3ccccc3)c3ccccc3n2)c1`: the Potency result was “inactive”.
Consider `Fc1ccc(Br)cc1C1C=C(c2cccnc2)Nc2ncnn21` (stereo unspecified), for which the Potency entry is “inactive”.
Under `CC(=O)N1CCC(=NNc2ncc(C(F)(F)F)cc2Cl)CC1` stands “inactive”; under `COc1ccc(-c2nc(NC(=O)c3ccc(OCC(=O)Nc4ccc(F)cc4)c(OC)c3)sc2C)cc1`, 11.2 µM (active); under `COc1cccc(/C=C/c2nc(C#N)c(N(C)Cc3ccccc3)o2)c1`, “inactive”.
As for `NC(c1csc(NC(=O)Nc2cccc(C(F)(F)F)c2)n1)C1CCCCC1` (stereo unspecified), the Potency was 28.2 µM (active).
Consider `C=CCC[C@@H](Cc1ccc(F)cc1)C(=O)OC[C@H](C)NC(=O)[C@H](CC=C)CC(=O)N(CCO)Cc1ccccc1`, for which the Potency was 28.2 µM (active).
Regarding `COC(=O)c1cc(S(=O)(=O)NCC2CCN(Cc3cc(C)ccc3C)CC2)cn1C`, the Potency entry is “inactive”.
As to `COc1ccc(-c2ccc3c(N)c(C(=O)NC(C)C)sc3n2)cc1OC`, the Potency result is “inactive”.
With `O=C(CCl)N1N=C(c2ccco2)CC1c1cccs1` (stereo unspecified), the Potency is 17.8 µM (active).
For the compound `Cc1ccc2nc(C)c3c(c2c1)N(c1ccc(F)cc1)CC3`, the Potency entry was “inactive”.
Turning to `CC(C)C[C@H]1CNC(=S)N1C[C@H]1CCCN1C[C@H](CC(C)C)N1C[C@H](Cc2ccc(O)cc2)N(CC2CCCCC2)C1=S`, the Potency was 35.5 µM (active).
`CCc1ccc(C(=O)c2cc3ccc(O)cc3oc2=O)cc1`: the Potency entry was “inactive”.
As for `Cc1ccc(-c2nc(N)sc2C)cc1`, the Potency entry was “inactive”.
Regarding `CC(=O)Nc1ccc(OS(=O)(=O)c2cc(Cl)ccc2C)cc1`, the Potency result was “inactive”.
